According to PubChem BioAssay:
Activity calls are given as the source filed them.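 The calls were made as follows, unless noted: active = fluorescence slope higher than the sample average by over 3 SD (cut at about -0.22 in these data, passing the limit was not always enough); inactive = the rest.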

Tested on: not listed separately
Assay: inhibitors of E-selectin induction by TNFa, primary screen, imaging, HUVEC, immunofluorescence, MLSMR starter and 10KST1 sets (AID 487;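 active = visually confirmed hit in the image check and inhibition above 20%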;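 as to inhibition: signal is fraction of cell area covered by stained E-selectin grains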;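 as to nuclei count: 100% = median nuclei count of all wells on the same plate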)
Details: HUVEC TNFalpha-induced E-selectin immunofluorescence imaging, at 2 µM; inhibition: stronger effect = higher value; nuclei count: measured here: cell number, toxicity

Row | SMILES | inhibition | nuclei count [%]
1 | COc1cccc2cc(C(=O)Nc3cccnc3N3CCOCC3)c(=O)oc12 | -32.3% (inactive) | 98.9
2 | CN(c1ccccc1)S(=O)(=O)c1cc(C(=O)N2CCN(c3ccccn3)CC2)ccc1Cl | -52.9% (inactive) | 108
3 | COc1cc(OC)c(C(=O)Nc2ccc(N(C)C)cc2)cc1OC | -85.5% (inactive) | 116
4 | Cc1ccc(C(=O)C2COC(=O)C2)cc1 (stereo not given) | -31.2% (inactive) | 103
5 | COc1cccc(CNc2cccc3cccnc23)c1O | -165% (inactive) | 122
6 | O=c1c2cn[nH]c2nc(SCc2ccc3c(c2)OCCO3)n1-c1ccccc1 | -27.1% (inactive) | 107
7 | CCOC(=O)c1cc(-c2ccc(Cl)s2)nc2c1c(C)nn2C | -142% (inactive) | 106
8 | Cc1ccc(-c2ccc(/C=N/n3cnnc3)o2)cc1Cl | 10.4% (inactive) | 110
9 | Cc1cc(C)nc(N2CCC(C(=O)NCc3cccc(C(F)(F)F)c3)CC2)n1 | 45.5% (inactive) | 85.1
10 | O=C(CN1C(=O)COc2ccccc21)NCCCN1CCc2ccccc2C1 | -13.4% (inactive) | 106
11 | O=C(CCn1c(=O)sc2ccccc21)NC1=NCCS1 | -118% (inactive) | 121
12 | Cc1ccccc1NC(=O)N1C2CCCC1CC(NC(=O)C1CC1)C2 (stereo not given) | 64.2% (inactive) | 94.5
13 | C=C(C)CSc1nnc(-c2cccc(S(=O)(=O)N(C)C)c2)n1-c1cc(OC)ccc1OC | -12.6% (inactive) | 107
14 | C=CCn1c(=O)/c(=C/c2ccc(O)cc2)s/c1=C(/C#N)c1nnc2n1CCCCC2 | -5.3% (inactive) | 116
15 | O=C(CSc1nnnn1Cc1ccccc1)Nc1ccc2c(c1)OCO2 | -1% (inactive) | 93.6
16 | CNC(=O)c1c(O)c2cccc3c2n(c1=O)CC3 | -60.1% (inactive) | 99
17 | Cc1oc(-c2ccccc2)cc1C(N)=O | 18.6% (inactive) | 97.7
18 | Cc1cccc(-n2nnc(C(=O)NCc3ccccc3)c2N)c1 | -2.7% (inactive) | 106
19 | COC(=O)c1[nH]c(C)c(/C(O)=C2\C(=O)C(=O)N(CCCN3CCOCC3)C2c2ccccn2)c1C (stereo not given) | -1.3% (inactive) | 113
20 | Cc1noc(C)c1C(=O)OCC(=O)Nc1ccccc1C(=O)NC(C)c1ccccc1 (stereo not given) | -72.6% (inactive) | 106

Row | SMILES | inhibition | nuclei count [%]
21 | Cn1c(SC/C=C/c2ccccc2)nnc1-c1cnccn1 | 6.2% (inactive) | 95.1
22 | O=C(CN1C(=O)NC2(CCCCCC2)C1=O)N1CCC(Cc2ccccc2)CC1 | -38.1% (inactive) | 104
23 | CCOC(=O)c1c(NC(=O)CSc2nnc(-c3ccc(OC)cc3)o2)sc2c1CCC2 | -10.2% (inactive) | 91.1
24 | Cn1nnnc1SCC(=O)Nc1ccccc1C(=O)NCc1ccccc1 | -74.8% (inactive) | 124
25 | Cc1ccc(NC(=O)CSc2nnc(NC(=O)CN3CCOCC3)s2)cc1 | -43.2% (inactive) | 106
26 | O=C(NCc1ccc(F)cc1)c1cc(-c2ccco2)on1 | 29.3% (inactive) | 102
27 | COC(=O)CCN1CCC(C(N)=O)CC1 | -132% (inactive) | 129
28 | COc1cccc(OC)c1C(=O)N1CCOCC1 | -105% (inactive) | 126
29 | CCOC(=O)CSc1nc(C)c(C(=O)OCC)s1 | -18.1% (inactive) | 137
30 | CCC(=O)Nc1ccc(F)c(Cl)c1 | -76% (inactive) | 124
31 | N#CCc1nc(CSc2nc3ccccc3s2)cs1 | -27.5% (inactive) | 114
32 | CS(=O)(=O)Nc1ccc(S(=O)(=O)Nc2nccs2)cc1 | -42.5% (inactive) | 87.9
33 | CC(C)CNC(=O)c1ccccc1NC(=O)CN(c1ccc2c(c1)OCCO2)S(C)(=O)=O | -0.7% (inactive) | 105
34 | CCOC(=O)c1[nH]cc(-c2ccccc2)c1N1CCOCC1 | -131% (inactive) | 100
35 | CCn1c(=O)cc(SCC(=O)NCC2CCCO2)c2ccccc21 (stereo not given) | 32.5% (inactive) | 103
36 | O=C(c1ccco1)N1CCN(CC(=O)N(C2CCCCC2)C2CCS(=O)(=O)C2)CC1 (stereo not given) | -28.9% (inactive) | 110
37 | CCCn1c(NCc2cc(C)ccc2O)nc2ccccc21 | -16.5% (inactive) | 49.2
38 | CCC(C)c1ccc(NC(=O)C2CC2)cc1 (stereo not given) | -74.9% (inactive) | 118
39 | COc1ccccc1-n1c(C)nnc1SCC(N)=O | -49.7% (inactive) | 103
40 | Cn1c(=O)oc2cc(S(=O)(=O)N3CCC(C(=O)Nc4ccc(OC(F)(F)F)cc4)CC3)ccc21 | -19.6% (inactive) | 75.1

Target: Voltage-gated potassium channel subunit beta-2 (Rattus norvegicus) (UniProt P62483)
Sequence (P62483 whole entry, looked up): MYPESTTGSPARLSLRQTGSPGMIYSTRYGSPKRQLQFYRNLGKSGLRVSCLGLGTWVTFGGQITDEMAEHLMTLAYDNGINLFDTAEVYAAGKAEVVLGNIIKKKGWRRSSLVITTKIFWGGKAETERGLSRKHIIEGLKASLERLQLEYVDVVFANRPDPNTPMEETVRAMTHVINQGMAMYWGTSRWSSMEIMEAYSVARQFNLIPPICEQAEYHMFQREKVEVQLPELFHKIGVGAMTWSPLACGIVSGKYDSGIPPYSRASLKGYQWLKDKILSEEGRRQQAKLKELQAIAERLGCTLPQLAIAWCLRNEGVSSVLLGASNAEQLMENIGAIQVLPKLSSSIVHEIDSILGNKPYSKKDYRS
Assay: KvBeta enzyme negative modulators, primary screen, biochemical, NADPH fluorescence (AID 622);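 also: slope of raw intensity against log time taken from 70 to 1610 s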
Details: recombinant KvBeta, 4-cyanobenzaldehyde reduction, at 10 µM, stronger effect = higher value

Row | SMILES | fluorescence slope
41 | COc1cccc2cc(C(=O)Nc3cccnc3N3CCOCC3)c(=O)oc12 | -0.573 (inactive)
42 | CN(c1ccccc1)S(=O)(=O)c1cc(C(=O)N2CCN(c3ccccn3)CC2)ccc1Cl | -0.475 (inactive)
43 | COc1cc(OC)c(C(=O)Nc2ccc(N(C)C)cc2)cc1OC | -0.448 (inactive)
44 | Cc1ccc(C(=O)C2COC(=O)C2)cc1 (stereo not given) | -0.579 (inactive)
45 | COc1cccc(CNc2cccc3cccnc23)c1O | -0.564 (inactive)
46 | O=c1c2cn[nH]c2nc(SCc2ccc3c(c2)OCCO3)n1-c1ccccc1 | -0.508 (inactive)
47 | CCOC(=O)c1cc(-c2ccc(Cl)s2)nc2c1c(C)nn2C | -0.494 (inactive)
48 | Cc1ccc(-c2ccc(/C=N/n3cnnc3)o2)cc1Cl | -0.555 (inactive)
49 | Cc1cc(C)nc(N2CCC(C(=O)NCc3cccc(C(F)(F)F)c3)CC2)n1 | -0.227 (inactive)
50 | O=C(CN1C(=O)COc2ccccc21)NCCCN1CCc2ccccc2C1 | -0.625 (inactive)
51 | O=C(CCn1c(=O)sc2ccccc21)NC1=NCCS1 | -0.464 (inactive)
52 | Cc1ccccc1NC(=O)N1C2CCCC1CC(NC(=O)C1CC1)C2 (stereo not given) | -0.361 (inactive)
53 | C=C(C)CSc1nnc(-c2cccc(S(=O)(=O)N(C)C)c2)n1-c1cc(OC)ccc1OC | -0.576 (inactive)
54 | C=CCn1c(=O)/c(=C/c2ccc(O)cc2)s/c1=C(/C#N)c1nnc2n1CCCCC2 | -0.332 (inactive)
55 | O=C(CSc1nnnn1Cc1ccccc1)Nc1ccc2c(c1)OCO2 | -0.257 (inactive)
56 | CNC(=O)c1c(O)c2cccc3c2n(c1=O)CC3 | -0.545 (inactive)
57 | Cc1oc(-c2ccccc2)cc1C(N)=O | -0.548 (inactive)
58 | Cc1cccc(-n2nnc(C(=O)NCc3ccccc3)c2N)c1 | -0.461 (inactive)
59 | COC(=O)c1[nH]c(C)c(/C(O)=C2\C(=O)C(=O)N(CCCN3CCOCC3)C2c2ccccn2)c1C (stereo not given) | -0.473 (inactive)
60 | Cc1noc(C)c1C(=O)OCC(=O)Nc1ccccc1C(=O)NC(C)c1ccccc1 (stereo not given) | -0.414 (inactive)

Row | SMILES | fluorescence slope
61 | Cn1c(SC/C=C/c2ccccc2)nnc1-c1cnccn1 | -0.572 (inactive)
62 | O=C(CN1C(=O)NC2(CCCCCC2)C1=O)N1CCC(Cc2ccccc2)CC1 | -0.366 (inactive)
63 | CCOC(=O)c1c(NC(=O)CSc2nnc(-c3ccc(OC)cc3)o2)sc2c1CCC2 | -0.56 (inactive)
64 | Cn1nnnc1SCC(=O)Nc1ccccc1C(=O)NCc1ccccc1 | -0.275 (inactive)
65 | Cc1ccc(NC(=O)CSc2nnc(NC(=O)CN3CCOCC3)s2)cc1 | -0.438 (inactive)
66 | O=C(NCc1ccc(F)cc1)c1cc(-c2ccco2)on1 | -0.46 (inactive)
67 | COC(=O)CCN1CCC(C(N)=O)CC1 | -0.437 (inactive)
68 | COc1cccc(OC)c1C(=O)N1CCOCC1 | -0.536 (inactive)
69 | CCOC(=O)CSc1nc(C)c(C(=O)OCC)s1 | -0.556 (inactive)
70 | CCC(=O)Nc1ccc(F)c(Cl)c1 | -0.538 (inactive)
71 | N#CCc1nc(CSc2nc3ccccc3s2)cs1 | -0.551 (inactive)
72 | CS(=O)(=O)Nc1ccc(S(=O)(=O)Nc2nccs2)cc1 | -0.399 (inactive)
73 | CC(C)CNC(=O)c1ccccc1NC(=O)CN(c1ccc2c(c1)OCCO2)S(C)(=O)=O | -0.574 (inactive)
74 | CCOC(=O)c1[nH]cc(-c2ccccc2)c1N1CCOCC1 | -0.541 (inactive)
75 | CCn1c(=O)cc(SCC(=O)NCC2CCCO2)c2ccccc21 (stereo not given) | -0.568 (inactive)
76 | O=C(c1ccco1)N1CCN(CC(=O)N(C2CCCCC2)C2CCS(=O)(=O)C2)CC1 (stereo not given) | -0.565 (inactive)
77 | CCCn1c(NCc2cc(C)ccc2O)nc2ccccc21 | -0.522 (inactive)
78 | CCC(C)c1ccc(NC(=O)C2CC2)cc1 (stereo not given) | -0.569 (inactive)
79 | COc1ccccc1-n1c(C)nnc1SCC(N)=O | -0.521 (inactive)
80 | Cn1c(=O)oc2cc(S(=O)(=O)N3CCC(C(=O)Nc4ccc(OC(F)(F)F)cc4)CC3)ccc21 | -0.572 (inactive)
